Test results taken from PubChem BioAssay AID602295 (Broad Institute, 2012).

Biological target: Mitogen-activated protein kinase 3 (Homo sapiens) (UniProt P27361)
Experiment: ERK1 kinase inhibitors, dose response, selectivity assay for Dyrk1A inhibitor NFAT project, biochemical, ADP-Glo luminescence, cherry pick, set 2 (AID 602295)
Details: 120 min; series mostly up to 10 µM; activity change, negative = inhibition: at the top concentration;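 active = every separate test run called active, meaning the signal drops and a potency is fitted within twice the top valid dose; inconclusive = runs disagree, poor fit, or flat partial inhibition; inactive = all runs inactive, flat, opposite direction or too weak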

Mitogen-activated protein kinase 3 (Homo sapiens), sequence (P27361 whole entry, looked up): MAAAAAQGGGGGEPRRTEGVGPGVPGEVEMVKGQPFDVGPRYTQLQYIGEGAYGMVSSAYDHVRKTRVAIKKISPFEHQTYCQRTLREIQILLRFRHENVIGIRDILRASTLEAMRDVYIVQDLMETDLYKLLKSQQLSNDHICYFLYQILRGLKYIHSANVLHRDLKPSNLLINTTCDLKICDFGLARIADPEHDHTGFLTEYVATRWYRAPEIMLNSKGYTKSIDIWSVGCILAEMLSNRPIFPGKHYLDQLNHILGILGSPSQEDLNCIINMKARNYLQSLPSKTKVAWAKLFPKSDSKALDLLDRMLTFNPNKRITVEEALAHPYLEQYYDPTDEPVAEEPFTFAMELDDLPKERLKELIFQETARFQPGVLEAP

Activity change, negative = inhibition, inactive:
CN(C)c1ccc(-c2nccc(NCc3cccs3)n2)cc1 -15.6%, c1nc(NCC2CCCO2)c2cc(-c3ccc4c(c3)OCO4)ccc2n1 (configuration not stated) 30.9%, CSCC(=O)Nc1nc(-c2ccc3c(c2)OCCO3)cs1 -19.7%, COc1ccc(-c2[nH]ncc2-c2ccc3c(c2)OCCO3)c(O)c1 1.76%, Cc1nc(NC(=O)c2ccccc2)sc1-c1csc(NCc2ccco2)n1 -17.2%, Clc1ccc(CNc2nccc(-c3ccc4[nH]ncc4c3)n2)cc1Cl 6.86%, COc1ccc2c(Cl)c(C(=O)NCc3ccco3)sc2c1 13.3%, CC(Nc1nc(-c2cccnc2)nc2ccccc12)c1ccc(F)cc1 (configuration not stated) 22.1%, c1cncc(CNc2cc(-c3ccc4c(c3)OCO4)ncn2)c1 15.9%, COc1cccc(NC(=O)c2sc(NC(=O)c3ccncc3)nc2C)c1 -10.8%, COc1ccc(C(=O)c2sc(Nc3ccccc3F)nc2N)cc1 -20.3%, Clc1cc(Cl)cc(CNc2ncncc2-c2ccc3c(c2)OCO3)c1 10.1%, Brc1cc(Br)cc(CNc2nccc(-c3ccc4c(c3)OCO4)n2)c1 9.15%, O=C(COc1ccccc1)Nc1cccc(-c2cn3cccnc3n2)c1 -13.8%, Clc1ccc(CNc2ncncc2-c2ccc3c(c2)OCO3)cc1 20.6%, O=C(O)COc1ccc(/C=C/c2nc3ccc([N+](=O)[O-])cc3s2)cc1 -12.7%, CCN(Cc1cccs1)c1ncnc2ccc(-c3ccc4c(c3)OCO4)cc12 13.5%, CCOC(=O)c1ccc(-c2ccc3ncnc(N(C)Cc4sccc4C)c3c2)o1 13.8%, O=[N+]([O-])c1cc(Nc2nccc(-c3ccc4c(c3)OCO4)n2)cc(C(F)(F)F)c1 19%, COc1cc(C(=O)Nc2cccc(-c3nncn3C)c2)cc(OC)c1OC -9.92%, c1cncc(-c2nc(NCc3ccco3)c3ccccc3n2)c1 -18.8%, Cc1ccc(CNc2ncnc3ccc(-c4ccc5c(c4)OCO5)cc23)o1 12.1%, O=C(Nc1nc2ccc(Cl)cc2s1)C1CCCO1 (configuration not stated) -21.8%, COCCNC(=O)c1ccc2c(c1)nc(C)n2-c1cccc(F)c1 18.5%, Cc1nc(N)sc1-c1csc(Nc2ccccc2)n1 -26.4%, FC(F)(F)c1cccc(Nc2nccc(-c3ccc4c(c3)OCO4)n2)c1 5.81%, Cc1nc(NC(=O)c2ccccc2)sc1-c1csc(N)n1 -10%, Cc1ccsc1CN(C)c1ncnc2ccc(-c3ccc(CO)o3)cc12 8.68%, COc1cccc(-c2sc3ccccc3c2-c2ccc(OCCN3CCCC3)cc2)c1 21.3%, COc1cccc(Nc2nc(NCCO)c3ccccc3n2)c1 14.1%, Cc1ccsc1CNc1ncnc2ccc(-c3ccc4c(c3)OCO4)cc12 1.53%, Cc1ccc(CNc2ncnc3ccc(-c4ccoc4C)cc23)o1 -4.8%
